HCMV inh = qHTS Assay for inhibitors of the human cytomegalovirus (HCMV) | HFF cells, HCMV-luciferase reporter, 72 h; stronger effect = lower value | activity change, negative = inhibition, % at 57.5 µM | actives 4.5% (n = 410,000) | AID 1259415, 2018; in the data active means activity change below about -60%; inconclusive means no clear call, values can overlap the other calls; inactive means above about -39%
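Screen run at 2 compound doses on HFFs infected with reporter HCMV, MOI 1 PFU/cell. Luciferase activity from cell lysates at 72 h post infection gave inhibition relative to buffer-only and Salinomycin wells.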
Vaccinia Venus = qHTS for Stage-Specific Inhibitors of Vaccinia Orthopoxvirus: Venus Reporter Primary qHTS; actives 0.46% (n = 330,000); Vaccinia virus Venus reporter expression, fluorescence; Potency, µM (doses to about 36.5 µM), for inactives: at the top dose activity change, negative = inhibition, usual class: inhibitors; AID 720580, 2013; calls by dose curve; tested in A549 cells; further: potency means the concentration at half of the fitted maximal effect; nearly all actives have a fitted effect of over 30% in size
Marburg entry inh = qHTS for inhibitors of binding or entry into cells for Marburg Virus. actives 1.8% (n = 300,000). Marburg virus pseudotyped entry inhibition, cell reporter. Potency, µM (titrated, usually from 37.8 µM), without a hit: at the highest dose activity change, negative = inhibition, hits mostly inhibitors; calls by dose curve; tested in HEK293 cells; further: potency means the concentration at half of the fitted maximal effect
VACV mCherry inh = qHTS for Stage-Specific Inhibitors of Vaccinia Orthopoxvirus: mCherry Reporter Primary qHTS. Vaccinia virus mCherry reporter infection, fluorescence. Potency, µM (series often up to 36.5 µM), inactives show top-dose activity change, negative = inhibition, usual class: inhibitors. actives 0.63% (n = 310,000). AID 720579, 2013; calls by dose curve; tested in A549 cells; further: potency means the concentration at half of the fitted maximal effect; nearly all actives have a fitted effect of over 35% in size
LASV entry inh = qHTS for Inhibitors of binding or entry into cells for Lassa Virus; Potency, µM (highest dose often 37.9 µM), for the others: at the top dose activity change, negative = inhibition, most hits filed as inhibitors; Lassa virus pseudotype entry inhibition, cell reporter; AID 540256, 2011; actives 1.2% (n = 300,000); calls by dose curve; tested in HEK293 cells; further: potency means the concentration at half of the fitted maximal effect; nearly all actives have a fitted effect of over 50% in size
HCV inhibitor = qHTS Assay for Inhibitors of Hepatitis C Virus (HCV); Huh7.5.1 HCVcc-Cre infection, luciferase reporter, 44 h; Potency, µM (titrated, usually from 41.8 µM), without a hit: at the top dose activity change, negative = inhibition, actives largely listed as inhibitors; actives 3.4% (n = 340,000); AID 651820, 2012; active means well fitted inhibition curve with a large enough effect; inconclusive means small, poorly fitted or top-dose-only effect, or another doubt; inactive means no such curve, though single readings can be large or run the other way; further: potency means the concentration at half of the fitted maximal effect
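Infectious HCVcc-Cre (~0.5 moi) was added to cells just after compound, with cells seeded 4 h earlier at 1,000 per well. Luciferase activity after 44 h culture reported infection; substrate was incubated 15 min at room temperature before reading.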
Active calls of the source: *; i = inactive; ? = inconclusive; . = not tested or not shown; ! = a repeat was not active; [ ] = dose if it differs, or a comment. This is a sample that favours compounds with a hit; in the whole collection about 7.8% have one here. On the % scale 0 is the no-effect control and ±100 the full control effect.

SMILES	HCMV inh	Vaccinia Venus	Marburg entry inh	VACV mCherry inh	LASV entry inh	HCV inhibitor
CCCN(CCC)CC(O)Cn1cc(/C=C/C(=O)c2ccc(OCC)cc2)c2ccccc21 (stereo not drawn)	-106*	?	?	?	?	.
FC(F)(F)c1cc(-c2cccs2)nc(-n2cc(Br)cn2)n1	2	.	2%	.	1%	11µM*
Oc1cc(Nc2ccccc2)cc2cccnc12	-82*	.	.	.	.	.
Cc1nnc(SCc2cccc([N+](=O)[O-])c2)[nH]c1=O	-81*	0%	21%[46.1 µM]	i	-4%[46.1 µM]	-1%
CN(C)c1ccc(CNC(=O)c2cnc(N3CCNC3=O)s2)cc1	8	.	.	.	.	.
Cc1cc(-c2nnc(SCCC(=O)Nc3ccccc3)o2)no1	-85*	-10%	-18%	-20%	-5%	-12%
COc1ccc(/C=N/NC(=O)c2ccc(Br)cc2)c(OC)c1	?	-12%	-3%[46.1 µM]	-22%	-19%[46.1 µM]	-8%
COC(=O)c1sc(NC(=O)c2cc3nc(-c4ccc(Br)cc4)cc(C(F)(F)F)n3n2)c(C(=O)OC)c1C	-1	-11%	.	-6%	18%[46.1 µM]	.
Cc1nc2nc(C)c(CCC(=O)NCc3ccccc3)c(C)n2n1	16	0%	1%[46.1 µM]	-4%	-17%[46.1 µM]	.
Cc1nc2ccc(NC(=O)c3ccc(S(=O)(=O)N4CCOCC4)cc3)cc2s1	-32	?	2%[46.1 µM]	.	-9%	?
O=C(Nc1nc(-c2ccccc2)cs1)C1CCCN(S(=O)(=O)c2ccccc2)C1 (stereo not drawn)	?	-23%	8.2µM*	?	10µM*	5µM*
Cc1ccc(S(=O)(=O)c2c(N)n(/N=C/c3ccco3)c3nc4ccccc4nc23)cc1C	?	-10%	7.1µM*	i	-25%	?
Oc1ccccc1/C=N/NC(=S)NCCc1ccccc1	-70*	-19%	?	?	1%[46.1 µM]	11µM*
COc1ccc(-c2sc3ccc(N4CCOCC4)cc3c2C#Cc2ccsc2)cc1	-29	-19%	.	?	.	?
C=CCCC1CN(CCCC)S(=O)(=O)c2c(F)cccc2O1 (stereo not drawn)	?	-16%	.	i	?	-8%
CCn1c(=O)c2cc(C(=O)N(C)CC(OC)OC)sc2c2ccccc21	-20	.	.	.	.	11µM*
CCOC(=O)c1c(C)n(Cc2ccccc2)c2ccc(OCC(O)CN3C(=O)CNC3=O)cc12 (stereo not drawn)	-14	-15%	3%	-19%	-20%	8.9µM*
COc1ccc(C(=O)C2CCCN(C(=O)CCc3scnc3C)C2)c(C)c1 (stereo not drawn)	-76*	-16%	4%[46.1 µM]	-7%	-22%[46.1 µM]	?
CCn1ccnc1CN1CCCC(C(=O)c2cc(C)c(OC)c(C)c2)C1 (stereo not drawn)	-32	.	.	.	.	?
Nc1nonc1-n1nnc(C(=O)N/N=C/c2cccc(O)c2)c1CN1CCCC1	-24	-21%	3%[46.1 µM]	-17%	-6%[46.1 µM]	6%
CCN1CCN(C(=O)c2ccc3c(c2)N(Cc2cc(C)ccc2C)C(=O)c2ccccc2S3=O)CC1 (stereo not drawn)	-19	-5%	3%[46.1 µM]	-9%	-26%[46.1 µM]	.
CCCCCCCC[n+]1cccc2c3ccccc3ccc21	-97*	?	.	-27%	.	1.4µM*
O=S1(=O)c2c(F)cccc2O[C@@H](COCc2ccccc2)CN1CCc1ccc(F)cc1	-21	0%	.	-17%	?	10µM*
O=[N+]([O-])c1ccc(NCCc2ccccc2)c(Br)c1	36	-16%	.	-2%	.	?
Cc1cc(-c2ccccc2)cc(C)[n+]1Cc1ccccc1	-93*	-19%	.	i	.	-14%
SMILES	HCMV inh	Vaccinia Venus	Marburg entry inh	VACV mCherry inh	LASV entry inh	HCV inhibitor
COc1ccc(NC(=O)Cc2cccs2)cc1S(=O)(=O)N1CCCCC1	-6	-17%	-24%	-4%	1µM*	-5%
COc1ccc(NC(=O)CCOc2ccc(C)cc2)cc1S(=O)(=O)N1CCOCC1	6	-6%	-9%	i	-1%	-29%
CCN=C1SC(CC(=O)NCCc2ccc(OC)c(OC)c2)C(=O)N1CC (stereo not drawn)	91	?	5%	-3%	0%	8%
CC1CCCN(c2ncnc3c2cnn3-c2ccccc2)C1 (stereo not drawn)	?	-15%	.	-3%	.	-11%
COC(=O)C1=C(c2ccc(OCc3ccccc3)cc2)C[C@@H]2CC[C@H]1N2C(=O)NCc1cccc(C(F)(F)F)c1	-32	?	.	-19%	.	13µM*
CN1CCN(c2ccccc2NC(=O)c2ccc(OCc3ccccc3)cc2)CC1	13	-24%	-19%[46.1 µM]	.	?	11µM*
COC(=O)[C@]12CCCCC=C1N(Cc1ccc(Cl)cc1Cl)C(=O)[C@H](CC(=O)NCc1ccc(OC)c(OC)c1)C2	-70*	-24%	.	-11%	.	.
CCn1c(-c2cccnc2)nc2cc(NC(=O)COC)cc(C(=O)N3CCOc4ccccc4C3)c21	.	-12%	.	-14%	.	.
CCN(CC)S(=O)(=O)c1ccc(NC(=O)c2c(C)oc3ncnc(N4CCOCC4)c23)cc1	23	-17%	.	i	14%[46.1 µM]	.
Cc1ccc2oc(-c3cccc(NC(=O)COc4ccc(Cl)cc4)c3C)nc2c1	.	-12%	.	i	.	.
COc1cc(NS(=O)(=O)c2ccc(NC(=O)c3cccc(F)c3)cc2)nc(OC)n1	33	-7%	.	-16%	?	.
CCCOc1ccc(NC(=O)CC2C(=O)N(c3cccc(C)c3)C(=O)N2CCc2ccncc2)cc1 (stereo not drawn)	-7	-5%	.	-1%	-3%[46.1 µM]	.
Cn1cnc2nc(Cl)nc(Cl)c21	-72*	?	?	?	?	32µM*
COc1cc(Nc2ncc3c(C)nc(-c4cccc(Oc5ccccc5)c4)n3n2)cc(OC)c1OC	.	.	.	.	3.1µM*	.
CSc1nnc(CNC(=O)c2cccc3ccccc23)n1-c1ccccc1C	.	1%	.	-6%	.	.
Cc1ccc(OCC(=O)Nc2ccccc2C(=O)OCc2cc(=O)n3c(C)csc3n2)cc1	-12	-17%	.	-10%	29%[46.1 µM]	.
COc1ccc(C2=CC(c3ccc(OC)c(OC)c3)c3c(c4ccccc4oc3=O)O2)cc1OC (stereo not drawn)	-64*	-30%	.	-15%	.	10µM*
Cc1ccc2oc(=O)cc(CN3CCN(C/C=C/c4ccccc4)CC3)c2c1	19	2%[7.34 µM]	-15%[46.1 µM]	-16%[7.34 µM]	-9%	10µM*
CSc1ccc(-c2ccc3c(c2)CC(CNC(=O)Cn2nc(C)nc2C)O3)cc1 (stereo not drawn)	.	-5%	.	-14%	.	.
O=C(Nc1nc(-c2ccc(S(=O)(=O)N3CCCC3)cc2)cs1)c1cccs1	-87*	?	?	.	?	?
CN=c1scc(C)n1/N=C/c1ccc(O)cc1	82	-14%	?	.	?	?
CCC(c1nnnn1-c1ccc2c(c1)OCCO2)N1CCC(n2c(=O)[nH]c3ccccc32)CC1 (stereo not drawn)	?	-11%	.	6%	.	.
O=S(=O)(NCc1nnc2n1CCN(Cc1ccccc1Cl)CC2)c1ccccc1	.	-10%	.	i	.	.

Assay outcomes as filed in PubChem BioAssay.
